# Out of some 66,000 compounds screened, about 960 (1.5%) showed an effect of 50% or more. Many of the other results were omitted from the sample, so strong results are more common in it than they were.
# Tested on: Trypanosoma brucei
# Experiment: Trypanosoma brucei 72 hour study
# Format: functional, organism-based
# Set-up: scale not given: in the data most compounds retested in dose-response had high values
structure (smiles),measurement,setting,value
CCC(C)Oc1ccc(CNCCNS(C)(=O)=O)cc1Cl (stereo unspecified),Percent Effect,"30 µM, 30.03 µM",0.13%
O=C(O)C(F)(F)F.O=C(O)C(F)(F)F.O=C1CC(c2ccncc2)C2(CCN(CCc3ccccc3)CC2)N1 (stereo unspecified),Percent Effect,"30 µM, 30.03 µM",36.79%
CS(=O)(=O)N1CCC2(CC1)CC(NCC1CC1)c1ccccc12.O=C(O)C(F)(F)F (stereo unspecified),Percent Effect,"30.3 µM, […]",3.499%
CN1CC2(CCCN(Cc3ccc(Oc4ccccc4)cc3)C2)OC1=O (stereo unspecified),Percent Effect,"30 µM, 30.03 µM",-7.898%
CN(Cc1cc(Br)cn1C)C(=O)Cc1cccnc1,Percent Effect,"30 µM, 30.03 µM",102.7%
CN(Cc1cc(Br)cn1C)C(=O)c1cccnc1,Percent Effect,"30 µM, 30.03 µM",-39.03%
CN(Cc1cc(Br)cn1C)C(=O)Cc1cccc(O)c1,Percent Effect,"30 µM, 30.03 µM",-57.62%
COc1ccc(CN2CC[C@H]3[C@H]2CC(=O)N3Cc2cccc(C)n2)cc1.O=C(O)C(F)(F)F.O=C(O)C(F)(F)F,Percent Effect,"30.3 µM, […]",-40.33%
Cc1cc(N2CCN(C(=O)c3cc(Cl)c[nH]3)CC2)nc(N)n1,Percent Effect,"30 µM, 30.03 µM",109.2%
Cc1cc(N2CCN(C(=O)c3cc(Cl)c[nH]3)CC2)nc(C(C)C)n1,Percent Effect,"30 µM, 30.03 µM",-55.97%
Cc1cc(N2CCN(C(=O)c3cc(Cl)c[nH]3)CC2)nc(C)n1,Percent Effect,"30 µM, 30.03 µM",-21.87%
Cc1ccc(CN(CCCN(C)C)Cc2cnc(C)n2C)o1.O=C(O)CC(O)(CC(=O)O)C(=O)O,Percent Effect,"30.3 µM, […]",-2.378%
CCn1c(C(=O)N2CCN(CC[S+](C)[O-])CC2)cc2ccccc21 (stereo unspecified),Percent Effect,10 µM,-31.07%
COc1ccc(NC(=O)NCc2cccc(N(C)C)n2)c(Cl)c1,Percent Effect,"30.3 µM, […]",103.9%
COCc1c(Cl)cccc1NC(=O)NCc1cccc(N(C)C)n1,Percent Effect,"30.3 µM, […]",55.78%
COc1ccc(C)c(NC(=O)NCc2cccc(N(C)C)n2)c1,Percent Effect,"30.3 µM, […]",-277.4%
CN(C)c1cccc(CNC(=O)Nc2cc(C#N)ccc2Cl)n1,Percent Effect,"30.3 µM, […]",-223.5%
CC(=O)c1ccc(NC(=O)NCc2cccc(N(C)C)n2)cc1C,Percent Effect,"30 µM, 30.03 µM",-17.1%
COc1cc(F)cc(NC(=O)NCc2cccc(N(C)C)n2)c1,Percent Effect,"30.3 µM, […]",-613%
N#Cc1cccc(C(=O)N2CCC3(CCC(=O)N(C4CC4)C3)CC2)c1,Percent Effect,"30 µM, 30.03 µM",-3.327%
O=C(O)C(F)(F)F.c1ccc(CN2CCc3c(CNc4nccs4)n[nH]c3C2)nc1,Percent Effect,"30 µM, 30.03 µM",-34.93%
Cc1ccn(CCC(=O)N2CCCC2c2nnc(-c3scnc3C)o2)n1 (stereo unspecified),Percent Effect,"30.3 µM, […]",-1.608%
Cc1cnc(-c2nc(C3CCCN(Cc4ccccc4C)C3)no2)cn1.Cl (stereo unspecified),Percent Effect,"30.3 µM, […]",-19.46%
Cn1ccc2c(-c3cc(N4CCOCC4)ncn3)ccnc21,Percent Effect,"30 µM, 30.03 µM",-20.01%
Cn1ccc2c(-c3cc(N)nc(N4CCOCC4)n3)ccnc21,Percent Effect,"30 µM, 30.03 µM",69.92%
CCc1cc(-c2ccnc3c2ccn3C)nc(N2CCOCC2)n1,Percent Effect,"30 µM, 30.03 µM",-28.1%
CCNc1nc(C(=O)N(C)Cc2nc(CC)no2)cs1,Percent Effect,"30 µM, 30.03 µM",-27.33%
CC(C)c1nc(C2CCCN2c2cnc3cc(F)c(F)cc3n2)no1 (stereo unspecified),Percent Effect,"30.3 µM, […]",85.34%
CC(C)c1nc(C2CCCN2c2ccnc(C3CCCC3)n2)no1 (stereo unspecified),Percent Effect,"30.3 µM, […]",-51.91%
CC(C)c1nc(C2CCCN2c2cnc3ccccc3n2)no1 (stereo unspecified),Percent Effect,"30.3 µM, […]",-0.9034%
Cc1noc(C)c1CN1CCc2ncnc(-c3ccoc3)c2CC1.O=C(O)C(F)(F)F,Percent Effect,"30.3 µM, […]",-51.79%
Cc1nc(CNCc2cccc(OC34CCCN(CC3)C4)c2)n[nH]1 (stereo unspecified),Percent Effect,"30 µM, 30.03 µM",3.883%
O=c1[nH]nc(CNCc2ccc(OC34CCCN(CC3)C4)cc2)[nH]1 (stereo unspecified),Percent Effect,"30 µM, 30.03 µM",-0.5692%
COc1cc(C#N)ccc1OC12CCCN(CC1)C2 (stereo unspecified),Percent Effect,"30 µM, 30.03 µM",-13.64%
Cc1cnccc1CNCc1ccc(OC23CCCN(CC2)C3)cc1 (stereo unspecified),Percent Effect,"30 µM, 30.03 µM",6.423%
c1ccc(Oc2cccc(OC34CCCN(CC3)C4)c2)cc1 (stereo unspecified),Percent Effect,"30.3 µM, […]",99.26%
c1ccc(Oc2ccc(OC34CCCN(CC3)C4)cc2)cc1 (stereo unspecified),Percent Effect,"30.3 µM, […]",99.82%
Cl.O=C(Nc1cccc(CNCc2cccs2)c1)C1CC1,Percent Effect,10 µM,-25.65%
O=C(CC1CCC2(CC1)CCN(Cc1ccncc1)CC2)N1CCCC1.O=C(O)C(F)(F)F,Percent Effect,"30.3 µM, […]",-30.07%
CCCn1c(N2CCCC(C)C2)nc2c(C)nn(C)c2c1=O (stereo unspecified),Percent Effect,"30.3 µM, […]",99.54%
CCCn1c(N2CCCCC2)nc2c(C)nn(C)c2c1=O,Percent Effect,"30.3 µM, […]",-27.42%
CCCn1c(N2CCCC2)nc2c(C)nn(C)c2c1=O,Percent Effect,"30.3 µM, […]",-10.23%
CC(C)CS(=O)(=O)N1C[C@H]2C[C@H](C(=O)N3CCOCC3)[C@@H](C1)O2,Percent Effect,"30.3 µM, […]",-39.74%
COc1ncccc1CNc1snc(Cl)c1C#N,Percent Effect,"30 µM, 30.03 µM",-23.85%
COCCCNC(=O)c1cc(C(C)C)nc(N2CCCC2)n1,Percent Effect,"30.3 µM, […]",-9.807%
CC(C)c1cc(C(=O)NCCCN(C)C)nc(N2CCCC2)n1,Percent Effect,"30.3 µM, […]",85.35%
CCN(CC)CCNC(=O)c1cc(C(C)C)nc(N2CCCC2)n1,Percent Effect,"30 µM, 30.03 µM",-3.491%
Cc1nc(C(=O)N2CC[C@@]3(C[C@@H](NS(C)(=O)=O)CCO3)C2)cs1,Percent Effect,"30.3 µM, […]",-224.6%
Cc1ccn(-c2ccc(NCc3cccnc3N3CCCCC3)nn2)n1,Percent Effect,"30.3 µM, […]",1.055%
Cc1ccn(-c2ccc(NCc3ccccc3F)nn2)n1,Percent Effect,"30.3 µM, […]",-5.586%
Cc1ccn(-c2ccc(NCc3ccnc(N4CCCCC4)c3)nn2)n1,Percent Effect,"30.3 µM, […]",100.1%
CC1c2ncc(CNC(=O)C3CC3)n2CCN1Cc1ccsc1.O=C(O)C(F)(F)F (stereo unspecified),Percent Effect,"30.3 µM, […]",-8.055%
N#Cc1cccc(S(=O)(=O)NC(=O)COCC(F)(F)F)c1,Percent Effect,"30.3 µM, […]",-64.9%
O=C(CCOCC(F)(F)F)NS(=O)(=O)c1cccnc1,Percent Effect,"30.3 µM, […]",-16.93%
N#Cc1cccc(S(=O)(=O)NC(=O)CCOCC(F)(F)F)c1,Percent Effect,"30.3 µM, […]",72.29%
CN(C)c1ncc(-c2cc(C(=O)NCCC#N)n(CC3CC3)c2)cn1.O=C(O)C(F)(F)F,Percent Effect,"30.3 µM, […]",-1.079%
Cn1cc(C(=O)N2CCCC(Cc3cccc4ncccc34)C2)cn1 (stereo unspecified),Percent Effect,"30.3 µM, […]",-45.5%
CCN(CC)C(=O)NCCc1ccn(-c2ccccc2)n1,Percent Effect,10 µM,99.69%
CC(C)(C)C(=O)NCCc1ccn(-c2ccccc2)n1,Percent Effect,"30 µM, 30.03 µM",103.6%
COCCNC(=O)NCCc1ccn(-c2ccccc2)n1,Percent Effect,"30 µM, 30.03 µM",42.02%
O=C(CCNc1ncccn1)NCCc1ccn(-c2ccccc2)n1,Percent Effect,"30 µM, 30.03 µM",19.3%
CC(C)CC(=O)NCCCc1cc(N)n(-c2ccccc2)n1,Percent Effect,"30 µM, 30.03 µM",-23.13%
CC(C)CCC(=O)NCCc1ccn(-c2ccccc2)n1,Percent Effect,10 µM,100.3%
CC(C)(C)C(=O)NCCC(=O)NCCc1ccn(-c2ccccc2)n1,Percent Effect,10 µM,-35.6%
CCC(CC)C(=O)NCCc1ccn(-c2ccccc2)n1,Percent Effect,10 µM,-35.97%
CC(C)(CNC(=O)NCCc1ccn(-c2ccccc2)n1)C(N)=O,Percent Effect,10 µM,-34.81%
